Bioassay records from PubChem BioAssay.
p53null 39C tox: selectivity test: cytotoxicity in p53 null cells, nonpermissive temperature. H1299 p53-null (neo) cells, 39C, ATPlite viability, 24 h. Potency, µM (series often up to 46.1 µM), inactives show top-dose activity, negative = cell killing, usual class: cytotoxic. hit rate 0.97% among 55,000;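 further: 0% = DMSO only and -100% = full killing by 100 µM tamoxifen; nearly all actives have a fitted effect of over 50% in size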
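Following overnight plating at 37C (600 cells/well), H1299-neo or H1299-p53A138V cells are dosed up to 46 uM. Incubation lasts 24 hr at 39C before ATP detection.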
PMP22 txn prim: PMP22 gene transcription modulation | hit rate 2% among 43,000 | Potency, µM (titrated, usually from 57.5 µM), inactives show top-dose activity change, negative = inhibition, actives largely listed as inhibitors | S16 Pmp22-F2sN Schwann cells, FLuc/NLuc coincidence luminescence, 24 h; active means clear falling dose curves in both reporters; inconclusive means both reporters move, but less clearly or upward; inactive means either reporter flat; the % is the NLuc reporter signal
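S16(c9) Schwann cells with FLuc/NLuc coincidence reporter in the Pmp22 3' UTR; compounds pin-transferred, 24 h at 37C. Dual-luciferase read: FLuc first, then NLuc after Stop&Glo, each 10 min at room temperature.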
mTORC1 inh: inhibitors of mTORC1 signaling in Tsc2-/- p53-/- MEF cells; Potency, µM (titrated, usually from 38.3 µM), for inactives: at the highest dose activity change, negative = inhibition, most hits filed as inhibitors; Tsc2-/- p53-/- MEF, phospho-rpS6 immunofluorescence/PI, 24 h; hit rate 0.78% among 44,000;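 further: plate controls were DMSO for no effect and rapamycin for full effect; nearly all actives have a fitted effect of over 50% in size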
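Immunofluorescence of rpS6 phosphorylation in Tsc2-/-, p53-/- MEFs after 24 h compound exposure, normalized to propidium iodide signal. Activity is expressed as % positive cells, thresholded with 7.5 nM rapamycin.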
p53null 32C tox: kills p53 null cells at the permissive temperature; H1299-neo p53 null cells, ATP luminescence, 24 h, 32C; Potency, µM (series often up to 46.1 µM), inactives show top-dose activity change, negative = cytotoxicity, most hits filed as cytotoxic; hit rate 0.62% among 55,000; AID 903;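 further: 0% = DMSO only and -100% = full killing by 100 µM tamoxifen; nearly all actives have a fitted effect of over 55% in size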
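H1299-neo, 600 cells/well; overnight 37C; cpd up to 46 uM, 24 h at 32C; ATPlite luminescence after 20 min RT; normalized to DMSO (0%) and tamoxifen 100 uM (100% kill); Hill-fit AC50.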
S16 viability: S16 Schwann cell cytotoxicity; S16 Pmp22-F2sN Schwann cells (luciferase reporters placed in the Pmp22 gene) viability, CellTiter-Glo, 24 h; Potency, µM (series often up to 57.5 µM), without a hit: at the highest dose activity change, negative = cytotoxicity, hits mostly cytotoxic; hit rate 0.48% among 43,000; further: nearly all actives have a fitted effect of over 65% in size
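CellTiter-Glo counter-screen, qHTS, 1536-well. Cells: S16(c9) Pmp22-F2sN, 500-1,000/well in DMEM + 10% FBS. Cpd 23 nL pin transfer, 24 h, 37C/5% CO2. Read: luminescence, CCD imager.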
Numbers without * were called inactive; ? = inconclusive; nt = no result shown. Sampled rows, rich in hits. Any-hit rate of the full collection: about 3.2%. Unless noted, the call rests on the fitted dose curve; in most records, active means well fitted curve in the direction sought with a large enough effect; inconclusive means small, poorly fitted or top-dose-only effect, or another doubt; inactive means no such curve, though single readings can be large; an effect the other way counts as inactive or inconclusive. Unless noted, on the % scale 0 is the no-effect control and ±100 the full control effect; potency means the concentration at half of the fitted maximal effect.

SMILES	p53null 39C tox	PMP22 txn prim	mTORC1 inh	p53null 32C tox	S16 viability
COc1ccccc1C(=O)Oc1c(Sc2ccccc2)c(C)nn1C(C)(C)C	12.6µM*	14.0%	3.2%	?	-20.7%
CC(=O)c1cccc(NS(=O)(=O)c2cc3c(cc2C)N(C(C)=O)CCO3)c1	17.1%	-19.9%	1.6%	-9.0%	?
COc1cc2nc(SCC(=O)Nc3cccc(C)c3)n3nc(CCn4c(C)nc5ccccc54)nc3c2cc1OC	-15.1%	?	-21.0%	3.0%	?
COc1ccc(NC(=O)c2nnn(Cc3nc(-c4cc(OC)c(OC)c(OC)c4)oc3C)c2C)cc1	-4.4%	8.5%	-9.8%	5.9%	-1.5%
CCOc1ccc(CNC(=O)c2ccc(NC(=O)N3CCCCc4ccccc43)cc2)cc1	26.8%	-21.3%	1.2%	8.9%	?
Cc1nc2c(C(=O)NCCc3ccc(Cl)cc3)c[nH]n2c(=O)c1Cc1ccc(Cl)cc1	20µM*	3.0%	-16.5%	?	4.6%
Cc1cccc2nc(-c3ccccn3)c(Nc3ccc(F)cc3)n12	?	12.7µM*	-15.5%	21.8%	?
O=S(=O)(Nc1cccc(F)c1)c1ccc2[nH]c3c(c2c1)CCCCC3	15.8µM*	?	0.3%	37.3%	?
O=C(NCCCN1CCN(c2ccccc2F)CC1)C1COc2ccccc2C1 (configuration not stated)	1.0%	-21.6%	-0.6%	-5.5%	-3.4%
Cc1nc(-c2cccc(NC(=O)Nc3ccc([N+](=O)[O-])cc3)c2)no1	44.6%	?	?	15.8%	28.2µM*
Cc1ccc(C)c(NC(=O)Cn2c(=O)n(Cc3ccco3)c(=O)c3ccc(C(=O)NC4CCCC4)cc32)c1	6.2%	?	?	12.7%	2.0%
Cc1c(C(=O)Nc2ccc(Br)cc2F)oc2ccc(S(=O)(=O)N3CCC4(CC3)OCCO4)cc12	19.6%	?	6.2%	0.9%	-7.7%
Cc1ccc(CS(=O)(=O)c2ncc(Cl)c(C(=O)Nc3nc4ccc(C)cc4s3)n2)cc1	-14.4%	6.48µM*	-0.3%	-19.7%	20µM*
CCN(CCO)C(=O)CC(c1ccccc1)c1cc(Br)ccc1O (configuration not stated)	-10.6%	nt	nt	-4.2%	nt
COc1ccccc1C1C=C(c2ccc(Cl)cc2)Nc2nc(-c3ccc(Cl)cc3)nn21 (configuration not stated)	34.5%	?	11.7µM*	20.4%	-15.6%
Cc1ccc(C(=O)NCC(c2cccnc2)N2CCc3ccccc3C2)cc1C (configuration not stated)	-16.6%	?	7.2%	-7.2%	-14.1%
CC1=Nc2cc(C(=O)NC3CCCC3)ccc2Sc2ccc(Cl)cc21	12.7%	5.32µM*	-20.1%	-4.4%	?
Cc1nc2ccccc2n1/C(=N/S(=O)(=O)c1ccc(Br)cc1)c1ccccc1	2.9%	nt	nt	3.8%	nt
CCOC(=O)c1ccc(NC(=O)c2nc(S(=O)(=O)Cc3ccccc3)ncc2Cl)cc1	23.1%	1.89µM*	?	-8.5%	5.01µM*
CCOC(=O)N1CCN(c2ncc3c(n2)CC(c2ccccc2O)CC3=O)CC1 (configuration not stated)	-10.3%	?	2.7%	-8.2%	-4.8%
COc1ccccc1NC(=O)C1=C(C)Nc2nc(SCc3ccccc3F)nn2C1c1cccs1 (configuration not stated)	?	?	0.0%	-17.0%	21.1%
CN(C)CCN(Cc1ccco1)C(=O)c1oc2ccccc2c1NC(=O)c1cccc(F)c1	12.6µM*	?	?	5.4%	?
CCc1nn(CC(=O)NCc2ccccc2)c(=O)c2cccn12	25.1µM*	8.7%	?	-6.8%	0.0%
COc1cccc(CNC(=O)CN(C)S(=O)(=O)c2ccc3[nH]c4c(c3c2)CCCC4)c1	-9.1%	-25.5%	-3.9%	0.7%	-5.5%
CCc1ccc(C(=O)CC2(O)C(=O)N(Cc3ccc(C)cc3)c3ccccc32)cc1 (configuration not stated)	?	?	11.7µM*	1.2%	-21.0%
SMILES	p53null 39C tox	PMP22 txn prim	mTORC1 inh	p53null 32C tox	S16 viability
O=C1CC(c2ccccc2)Cc2[nH]c(=O)c(-c3nc(-c4cccc(Cl)c4)cs3)cc21 (configuration not stated)	-15.6%	-20.7%	11.7µM*	22.1%	?
CC(=O)N1CCc2cc(Br)cc(S(=O)(=O)NCCc3ccc(Cl)cc3)c21	-14.3%	-7.7%	-16.5%	2.7%	3.5%
CCOC(=O)c1cc2c(=O)n3ccccc3nc2n(CC2CCCO2)c1=NC(=O)c1cc(C)cc(C)c1 (configuration not stated)	?	1.5µM*	-5.5%	?	?
CC1=C(c2ccc(Cl)cc2)S(=O)(=O)NC1=NCc1ccc(C)cc1	-0.9%	1.9%	3.5%	-7.7%	17.9%
CCC(C)S(=O)(=O)c1oc(-c2ccc(F)cc2)nc1S(=O)(=O)c1ccc(F)cc1 (configuration not stated)	-17.5%	2.53µM*	0.826µM*	25.1µM*	6.31µM*
CC(=O)c1ccc(N2CCN(C(=O)Nc3cn(CC(C)C)c(=O)c4ccccc34)CC2)cc1	5.4%	7.2%	0.6%	6.8%	7.3%
COc1ccc(-c2cn3cccnc3n2)cc1NC(=O)Nc1cc(C)ccc1C	15.8µM*	?	-17.7%	?	?
CCCN(CCC)CC(O)Cn1cc(/C=C/C(=O)c2ccc(OCC)cc2)c2ccccc21 (configuration not stated)	20µM*	?	?	?	?
COc1ccc(Cn2c(C(=O)O)c(CNCc3ccc(SC)cc3)c3ccc(OC)cc32)cc1	?	?	16.5µM*	4.2%	?
COc1ccccc1CNC(=O)Cc1csc2nc(-c3ccccc3)cn12	-10.1%	7.5%	0.0%	-5.8%	-4.2%
CCCCN1C(C(=O)c2ccccc2)=C(OC(=O)CC)c2ccccc2S1(=O)=O	?	?	?	12.6µM*	-27.6%
CC(C)CCOc1ccc(Cn2c(=O)sc3ccccc32)cc1	-14.1%	-6.5%	-1.3%	9.8%	-0.1%
Cc1c(C(=O)NC(C)c2ccccc2)sc2nc3n(c(=O)c12)CCCC3 (configuration not stated)	-20.1%	-1.8%	7.0%	5.3%	0.5%
CCN(Cc1ccccc1)S(=O)(=O)c1cc(C(=O)NCC2CCCCC2)ccc1OC	nt	nt	nt	25.3%	nt
COc1cc(NC(=O)NCCn2nnc3cc(S(=O)(=O)N(C)C)ccc32)cc(OC)c1OC	0.0%	18.8%	15.7%	-4.9%	10.0%
Cc1cccc(N2CCN(C(=O)c3ccc4c(c3)N(Cc3ccccc3F)C(=O)c3ccccc3S4=O)CC2C)c1 (configuration not stated)	1.1%	9.04µM*	-9.6%	-0.8%	10.9%
O=C(Nc1ccc2oc(-c3cc(Br)ccc3Cl)nc2c1)c1ccc2ccccc2c1	?	?	-13.6%	-9.4%	22.4µM*
